The assay concerns primary human hepatic stellate cells (donor 1). Description: scaled lipid accumulation score (0 = DMSO-like, 1 = nortriptyline-like); higher = stronger HSC inactivation (lipid re-accumulation), active = hit call of the paper. The following applies: 48 h.
Where [1] appears, read: library stock concentration: 80 uM.
[2] abbreviates: library stock concentration: 400 uM.
Setting [3] is: library stock concentration: 2 mM.
Setting [4] is: library stock concentration: 10 mM.
Setting [5] is: library stock concentration: 3.33 mM.
[6] abbreviates: library stock concentration: 1 mM.

From the supplement of paper PMC9135407 come the findings set out here.

Several values for one entry are separate records, joined by “and”; a condition that tells them apart may be missing. Equal entries are not always repeated. Structures can show the parent of a compound that is named as a salt. Hit rate of the full screen: of about 5,800 compounds, about 620 (11%) showed activity. Many of the other results were omitted from the sample, so actives are more common in it than they were. Values without a mark were called inactive.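 How the source made its calls: active = score above a cut-off or among the top three wells of a plate; in these data no inactive exceeds 0.85.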

Consider `C[C@H]1Oc2cc(cnc2N)-c2c(nn(C)c2C#N)CN(C)C(=O)c2ccc(F)cc21`, for which the “scaled lipid accumulation score” value under setting [1] is no more than 0, the “scaled lipid accumulation score” value under setting [2] was no more than 0, the “scaled lipid accumulation score” value under setting [3] is 0.031 and the “scaled lipid accumulation score” value under setting [4] was no more than 0.
With `C[C@H]1COc2c(C3(N)CC3)c(F)cc3c(=O)c(C(=O)O)cn1c23`, the “scaled lipid accumulation score” value under setting [4] was 0.025 and ≤ 0.
In the case of `C[C@H]1COc2c(C3(N)CC3)c(F)cc3c(=O)c(C(=O)O)cn1c23` [Pazufloxacin], the “scaled lipid accumulation score” value (library stock concentration: 6.3 mM) was no more than 0.
For `Clc1ccccc1C(c1ccccc1)(c1ccccc1)n1ccnc1` [Clotrimazole], the “scaled lipid accumulation score” value was no more than 0. For the same compound, under setting [5], the “scaled lipid accumulation score” value is no more than 0. In addition, the “scaled lipid accumulation score” value (library stock concentration: 5.8 mM) is no more than -0.001. The “scaled lipid accumulation score” value under setting [4] is no more than 0.
As to `N=C(N)NC(=O)c1nc(Cl)c(N)nc1N`, where the note is “library stock concentration: 18.8 mM”, the “scaled lipid accumulation score” value was no more than -0.021.
On to `N=C(N)NC(=O)c1nc(Cl)c(N)nc1N` [Amiloride hydrochloride], for which the “scaled lipid accumulation score” value is, setting by setting: (library stock concentration: 7.5 mM) no more than -0.001; under setting [4], no more than 0.
As to `CC(=O)Nc1ccccc1` [Acetanilide], the “scaled lipid accumulation score” value reads like this: under setting [5], no more than 0; under setting [4], ≤ 0 and 0.04.
For `CS(=O)(=O)O.N=C(NC(=O)c1nc(Cl)c(N)nc1N)Nc1ccccc1` [Phenamil methanesulfonate], the “scaled lipid accumulation score” value under setting [4] was 1.15 (active).
In the case of `N=C(N)NC(=O)c1nc(Cl)c(N)nc1N` [Amiloride HCl], the “scaled lipid accumulation score” value was no more than 0 under setting [5] and no more than 0 under setting [4].
As to `N=C(N)NC(=N)Nc1ccccc1` [1-Phenylbiguanide hydrochloride], the “scaled lipid accumulation score” value under setting [4] is no more than 0.
In the case of `N=C(N)NC(=O)c1nc(Cl)c(N)nc1N` [Amiloride hydrochloride dihydrate], the “scaled lipid accumulation score” value was no more than 0.
Take `N=C(N)NC(=O)c1nc(Cl)c(N)nc1N` [Amiloride]: under “library stock concentration: 8.7 mM”, the “scaled lipid accumulation score” value is no more than -0.006.
As for `N=C(NC(=O)c1nc(Cl)c(N)nc1N)Nc1ccccc1` [Phenamil], the “scaled lipid accumulation score” value (library stock concentration: 16.4 mM) is 1.07 (active).
`CCCCCCCCCCCCCCCC(=O)NCCc1ccc(O)c(O)c1` [N-Palmitoyl Dopamine]: the “scaled lipid accumulation score” value under setting [6] was no more than 0.
Turning to `CC[C@]1(O)C[C@@H]2CN(CCc3c([nH]c4ccccc34)[C@@](C(=O)OC)(c3cc4c(cc3OC)N(C)[C@@H]3C45CCN4CC=C[C@](CC)([C@H]45)[C@H](OC(C)=O)[C@]3(O)C(=O)OC)C2)C1` (stereo not given in full) [Vinblastine], the “scaled lipid accumulation score” value under setting [4] was 0.956 (active).
In the case of `CC[C@]1(O)C[C@@H]2CN(CCc3c([nH]c4ccccc34)[C@@](C(=O)OC)(c3cc4c(cc3OC)N(C)[C@H]3[C@@](O)(C(=O)OC)[C@H](OC(C)=O)[C@]5(CC)C=CCN6CC[C@]43[C@@H]65)C2)C1` [Vinblastine], the “scaled lipid accumulation score” value under setting [5] is 0.782.
`CCCCC[C@@H](O)/C=C/[C@H]1[C@H](C/C=C\CCCC(=O)O)C(=O)C[C@@H]1O` [ent-Prostaglandin E2]: the “scaled lipid accumulation score” value under setting [6] is no more than 0.
Take `CC(C)=CC[C@@H](O)C1=CC(=O)c2c(O)ccc(O)c2C1=O` [Shikonin]: the “scaled lipid accumulation score” value (library stock concentration: 6.9 mM) was 0.554 and the “scaled lipid accumulation score” value (library stock concentration: 17.3 mM) is no more than -0.012.
`CCCCC[C@H](O)/C=C/[C@H]1[C@H](O)CC(=O)[C@@H]1C/C=C\CCCC(=O)NCCO` [Prostaglandin E2 Ethanolamide]: the “scaled lipid accumulation score” value under setting [6] is no more than 0.
As for `CC(C1=C(CCN(C)C)Cc2ccccc21)c1ccccn1` (stereo in doubt) [(S)-(+)-Dimethindene maleate], the “scaled lipid accumulation score” value under setting [4] is 0.162.
As to `CCCCCC(O)/C=C/C=O` (stereo not given) [4-hydroxy Nonenal], the “scaled lipid accumulation score” value under setting [6] was no more than 0.
`Cc1cc(C(=O)Nc2cc(Nc3ccc4c(/C=C/c5ccccn5)n[nH]c4c3)ccc2F)n(C)n1` [listing 1 of 2 here]: under setting [4], the “scaled lipid accumulation score” value is 1.61 (active).
On to `CNC(=O)c1ccccc1Sc1ccc2c(/C=C/c3ccccn3)n[nH]c2c1` [Axitinib], for which the “scaled lipid accumulation score” value by setting is: under setting [1], no more than -0.001; under setting [2], no more than -0.001; under setting [3], no more than -0.001; under setting [5], no more than 0; under setting [4], ≤ 0 and ≤ -0.001.
Regarding `Cc1cc(C(=O)Nc2cc(Nc3ccc4c(/C=C/c5ccccn5)n[nH]c4c3)ccc2F)n(C)n1` [listing 2 of 2 here], the “scaled lipid accumulation score” value is 0.035 under setting [2] and 0.724 under setting [3].
Regarding `CNC(=O)c1ccccc1Sc1ccc2c(/C=C/c3ccccn3)n[nH]c2c1`, the “scaled lipid accumulation score” value under setting [2] was 0.07, the “scaled lipid accumulation score” value under setting [3] was no more than -0.005 and the “scaled lipid accumulation score” value under setting [4] was 0.024.
`CCCCC[C@H](O)CC[C@@H]1[C@H]2Cc3cccc(OCC(=O)O)c3C[C@H]2C[C@H]1O` [Treprostinil]: the “scaled lipid accumulation score” value under setting [6] was 0.05.
On the same count and under the same terms, next, `CCCC(=O)[O-].[Na+]` [Sodium Butyrate]: no more than 0.
Same read-out and setting: next, `CCCCCCCCCCOCCC(=O)O` [4-Oxatetradecanoic acid]: 0.156.
Regarding `C1=CCOCc2cc(ccc2OCCN2CCCC2)Nc2nccc(n2)-c2cccc(c2)COC1` [Pacritinib], the “scaled lipid accumulation score” value under setting [4] was 0.932 (active).
For `C1=N/C2=N/c3ccc(OCCN4CCCC4)c(c3)COC/C=C/COCc3cccc(c3)C(=C1)N2` [Pacritinib (SB1518)], the “scaled lipid accumulation score” value is 0.536 under setting [5] and 0.41 under setting [4].
In the case of `C1=N/C2=N/c3ccc(OCCN4CCCC4)c(c3)COC/C=C/COCc3cccc(c3)C(=C1)N2` [Pacritinib], the “scaled lipid accumulation score” value is 0.184 under setting [1], 0.686 under setting [2] and 0.473 under setting [3].
With `Cn1c(N2CCCCS2(=O)=O)nc(C(=O)NCc2ccc(F)cc2)c(O)c1=O`, the “scaled lipid accumulation score” value is 0.024 under setting [5] and no more than 0 under setting [4].
Consider `NCCNc1ncc(C(N)=O)c(Nc2cccc(C(F)(F)F)c2)n1` [Syk Inhibitor II], for which the “scaled lipid accumulation score” value under setting [5] was 0.589.
For `CC1c2ccccc2CN1CC1=NCCN1` (stereo not given), under setting [4], the “scaled lipid accumulation score” value was 0.014.
Consider `CCCCC[C@H](O)/C=C/[C@H]1C2COC(C2)[C@@H]1C/C=C/CCCC(=O)O` (stereo not given in full), for which, under setting [6], the “scaled lipid accumulation score” value is no more than 0.
`CC[C@@H](C)Nc1cc(C(=O)NC2CC3CCC(C2)N3c2ccc(C(=O)C3CC3)cn2)c(C)cc1C(N)=O` (stereo not given in full): under setting [4], the “scaled lipid accumulation score” value is 0.853 (active).
On to `CC[C@@H](C)Nc1cc(C(=O)N[C@H]2C[C@H]3CC[C@@H](C2)N3c2ccc(C(=O)C3CC3)cn2)c(C)cc1C(N)=O`, for which the “scaled lipid accumulation score” value under setting [5] is 0.762.
Regarding `NC(=O)c1ccc[n+]([C@@H]2O[C@H](COP(=O)([O-])OP(=O)(O)OC[C@H]3O[C@@H](n4cnc5c(N)ncnc54)[C@H](OP(=O)(O)O)[C@@H]3O)[C@@H](O)[C@H]2O)c1` [Sodium beta-nicotinamide adenine dinucleotide phosphate], under setting [4], the “scaled lipid accumulation score” value is no more than -0.027.
Consider `CC1Nc2ccc(Cl)cc2S(=O)(=O)N1` (stereo not given), for which the “scaled lipid accumulation score” value under setting [4] was no more than -0.006.
For `CC(=O)c1ncc([C@@H](O)[C@H](O)[C@H](O)CO)[nH]1` [2-Acetyl-5-tetrahydroxybutyl Imidazole], the “scaled lipid accumulation score” value under setting [6] was no more than 0.
Consider `COc1ccc(/C=C/c2nc(NCCCN(C)C)c3ccccc3n2)cc1`, for which the “scaled lipid accumulation score” value under setting [4] is 0.387.
As for `Cc1[nH]c2ccccc2c1CCNCc1ccc(/C=C/C(=O)NO)cc1` [Panobinostat (LBH589)], the “scaled lipid accumulation score” value is, setting by setting: under setting [5], 0.728; under setting [4], 0.587.
Consider `O=c1cc(N2CCNCC2)oc2c(-c3ccccc3)cccc12` [listing 1 of 2 here], for which the “scaled lipid accumulation score” value under setting [4] was 1.28 (active).
On the same count and under the same terms, the result for `O=c1cc(N2CCOCC2)oc2c(-c3ccccc3)cccc12` [LY-294,002 hydrochloride] reads 0.089.
Take `O=c1cc(N2CCOCC2)oc2c(-c3ccccc3)cccc12`: the “scaled lipid accumulation score” value by setting is: under setting [6], 0.001; under setting [5], no more than 0; under setting [4], ≤ 0 and 0.005; (library stock concentration: 16.3 mM) no more than -0.012.
Take `O=c1cc(N2CCNCC2)oc2c(-c3ccccc3)cccc12` [listing 2 of 2 here]: under setting [5], the “scaled lipid accumulation score” value was 0.39.
On to `CC[C@]1(O)C[C@H]2CN(CCc3c([nH]c4ccccc34)[C@@](C(=O)OC)(c3cc4c(cc3OC)N(C)[C@H]3[C@@](O)(C(=O)OC)[C@H](OC(C)=O)[C@]5(CC)C=CCN6CC[C@]43[C@@H]65)C2)C1.O=S(=O)(O)O` [Vinblastine sulfate], for which the “scaled lipid accumulation score” value under setting [4] was 1.67 (active).
With `CCC1(O)CC2CN(CCc3c([nH]c4ccccc34)[C@@](C(=O)OC)(c3cc4c(cc3OC)N(C)C3[C@]45CCN4CC=C[C@@](CC)([C@@H](OC(C)=O)[C@]3(O)C(=O)OC)[C@H]45)C2)C1.O=S(=O)(O)O` (stereo not given in full) [Vinblastine sulfate salt], the “scaled lipid accumulation score” value under setting [4] was 0.877 (active).
Consider `CCCCCCCCCCCCCCCCCC(=O)OC(CC(=O)O)C[N+](C)(C)C` (racemic) [DL-Stearoylcarnitine chloride], for which the “scaled lipid accumulation score” value under setting [4] is 0.037.
Regarding `CCCCCCCCCCCCCCCC(=O)OC[C@H](O)[C@H]1OC(=O)C(O)=C1O` [Ascorbyl palmitate], for the setting “library stock concentration: 4.8 mM”, the “scaled lipid accumulation score” value is 0.002.
With `CC(=O)N[C@@H](CCC(=O)O)C(=O)O` [Acetylglutamic acid], the “scaled lipid accumulation score” value under setting [4] is no more than 0.
Regarding `CCCCN1CCCC1CNC(=O)c1cc(C#N)c2ccccc2c1OC` (stereo not given) [Nafadotride], the “scaled lipid accumulation score” value under setting [4] is 0.668 and 0.214.
`CS(=O)(=O)c1ccc(-c2nc(-c3ccc(F)cc3)c(-c3ccncc3)[nH]2)cc1`: under setting [5], the “scaled lipid accumulation score” value is no more than 0.
Take `CN(C)CC[C@@H](c1ccc(Br)cc1)c1ccccn1`: the “scaled lipid accumulation score” value under setting [4] is no more than 0.
For `O=C1NCCc2[nH]c(-c3ccncc3)cc21`, the “scaled lipid accumulation score” value reads like this: under setting [1], no more than -0.016; under setting [2], 0.1; under setting [3], 0.125; under setting [5], no more than 0; under setting [4], 0.19.
Consider `CCCCCCCCCCCCCC(=O)O` [Myristic Acid], for which, under setting [6], the “scaled lipid accumulation score” value was no more than 0.
Regarding `Cn1c(=O)c(-c2c(Cl)cccc2Cl)cc2cnc(Nc3ccc(N4CCOCC4)cc3)nc21`, the “scaled lipid accumulation score” value under setting [4] is no more than 0.
For `c1nc2c(NC3CCCCC3)nc(Nc3ccc(N4CCOCC4)cc3)nc2[nH]1` [Reversine], the “scaled lipid accumulation score” value under setting [5] is no more than 0.
Regarding `c1cn2cc(-c3ccc4cn[nH]c4c3)nc(Nc3ccc(N4CCOCC4)cc3)c2n1` [Entospletinib] [listing 1 of 2 here], the “scaled lipid accumulation score” value by setting is: under setting [1], no more than 0; under setting [2], 0.023.
Take `c1cn2cc(-c3ccc4cn[nH]c4c3)nc(Nc3ccc(N4CCOCC4)cc3)c2n1`: the “scaled lipid accumulation score” value reads like this: under setting [5], 1.04 (active); under setting [4], 0.944 (active).
Taken in the same sequence, the figures for `Cc1cc(N2CCOCC2)ccc1Nc1nc(NC2CCCCC2)c2[nH]cnc2n1` were 0.091 and no more than 0.
For `c1cn2cc(-c3ccc4cn[nH]c4c3)nc(Nc3ccc(N4CCOCC4)cc3)c2n1` [Entospletinib] [listing 2 of 2 here], the “scaled lipid accumulation score” value runs as follows: under setting [3], 1.2 (active); under setting [4], 1.21 (active).
